Reference: PubChem BioAssay (NCI)
The panel holds about 79,000 compounds, 15% with a hit somewhere; the sample as a whole holds those more often. Rule as the data show it: active = growth inhibition above about 70%; inactive = the rest.

Assays:
[1] = NCI Yeast Anticancer Drug Screen. Data for the rad50 strain (AID 155);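 also: 0% = growth of vehicle-only cultures of the same strain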; details: S. cerevisiae rad50 strain growth inhibition; at 50.0 µM; active compounds read high
Summary of the method: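 A DNA repair-deficient yeast mutant serves as the test organism; compound-induced growth inhibition is calculated against vehicle-treated cells.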

[2] = NCI Yeast Anticancer Drug Screen. Data for the mec2-1 strain (AID 157); details: S. cerevisiae mec2-1 strain, at 50.0 µM, active compounds read high
Summary of the method: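 Vehicle-treated cultures served as reference for growth inhibition of compound-exposed mec2-1 yeast.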

[3] = NCI Yeast Anticancer Drug Screen. Data for the sgs1 mgt1 strain (AID 161);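 also: 0% = growth of cultures given vehicle only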; details: S. cerevisiae sgs1 mgt1 strain, at 50.0 µM, active compounds read high
Summary of the method: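 Genetically altered yeast, compound exposure, growth inhibition relative to vehicle.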

[4] = NCI Yeast Anticancer Drug Screen. Data for the cln2 rad14 strain (AID 165);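 also: 0% = growth equal to vehicle treated cultures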; details: S. cerevisiae cln2 rad14 strain, at 50.0 µM, active compounds read high
Summary of the method: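 Each compound was tested on cln2 rad14 yeast. Inhibition of growth was calculated against vehicle-exposed controls.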

[5] = NCI Yeast Anticancer Drug Screen. Data for the bub3 strain (AID 167); details: S. cerevisiae bub3 mutant strain, at 50.0 µM, active compounds read high
Summary of the method: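 Inhibition values come from growth of compound-treated mutant yeast normalised to vehicle-treated controls.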

[6] = NCI Yeast Anticancer Drug Screen. Data for the mlh1 rad18 strain (AID 175); details: S. cerevisiae mlh1 rad18 strain growth inhibition; at 50.0 µM; active compounds read high
Summary of the method: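 Vehicle-treated cultures served as the reference for growth inhibition in a yeast strain carrying DNA damage repair alterations exposed to each compound.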

Measured: growth inhibition

CC(=O)NNc1nc(C)c(C(/C=C/c2ccccc2O)=N/N=C(N)N)s1
inactive: [1] -19.2% | [2] -19.4% | [3] -21.4% | [4] -7.1% | [5] -10.6% | [6] -33.2%

N[C@@H](C[C@H]1CCC(=O)[C@@H]2O[C@H]12)C(=O)O
inactive: [1] -1.5% | [2] -12.8% | [3] -12.5% | [4] 0.35% | [5] 13.2% | [6] -10.9%

O=c1cnn(C2OC(C(O)CO)C(O)C2O)c(=O)[nH]1 (stereo unspecified)
inactive: [1] -6.9% | [2] -81.5% | [3] -8.75% | [4] -27.6% | [5] -11.2% | [6] -18.4%

CCOC(COc1ccc2ccccc2c1)OCC
inactive: [1] -18.6% | [2] 0.5% | [3] 0.55% | [4] -55.7% | [5] 6.9% | [6] -10.1%

CCN(CC)CCCNc1ccc(-c2cc(OC)cc3cccnc23)cc1
inactive: [1] -5.95% | [2] -17.1% | [3] -0.05% | [4] -14.1% | [5] 6% | [6] 4.4%

CC/C(=C/c1cccc([N+](=O)[O-])c1)C(=O)O
inactive: [1] -9.3% | [2] -23.9% | [3] 0% | [4] 6.1% | [5] -13.7% | [6] -0.2%

N#CC(NNC(=O)c1ccccc1O)c1ccccc1 (stereo unspecified)
inactive: [1] 16.1% | [2] 0.5% | [3] 9.85% | [4] -8.7% | [5] 35.9% | [6] 3.75%

C=[N+](CNC(=O)CNC(=O)C(Cc1ccc([N+](=O)[O-])cc1)NC(=O)OC(C)(C)C)C(=O)CNC(=O)C(Cc1ccc([N+](=O)[O-])cc1)NC(=O)OC(C)(C)C (stereo unspecified)
inactive: [1] -23.1% | [2] -28% | [3] -29.4% | [4] 3.3% | [5] -12.2% | [6] -18.8%

CCSc1nc(C)nc2c1cnn2-c1ccccc1
inactive: [1] -0.1% | [2] -6.7% | [3] -2.65% | [4] -35.6% | [5] -13.8% | [6] 1.95%

CC(=O)N(C)c1cccc2ccccc12
inactive: [1] 17.9% | [2] -1.35% | [3] 9.85% | [4] -4.65% | [5] 6.75% | [6] 5.2%

CC(C(=O)O)/C(=C\c1ccccc1)C(=O)O (stereo unspecified)
inactive: [1] 16.6% | [2] 7.25% | [3] 21.6% | [4] -17.5% | [5] 12.6% | [6] 11.4%

CCC(=O)Cc1ccc(OC)c(OC)c1
inactive: [1] -0.3% | [2] -3.5% | [3] 19.6% | [4] 7.3% | [5] 9.35% | [6] 2.5%

Nc1ccc2c(c1)C(=O)c1cc(C(=O)O)ccc1-2
inactive: [1] 21.2% | [2] -2.55% | [3] 9.75% | [4] 15.9% | [5] 12.8% | [6] -10.1%

COc1cc2c(cc1OC)C(CCN)NCC2 (stereo unspecified)
inactive: [1] -8.75% | [2] 7.2% | [3] -2.55% | [4] 7.3% | [5] -3.95% | [6] -9.25%

O=P(O)(O)c1ccccc1Oc1ccccc1
inactive: [1] 7.8% | [2] 7.55% | [3] 26.3% | [4] 29.1% | [5] 8.05% | [6] 6.95%

O=C(O)c1cccc(C(=O)O)c1S(=O)Cc1ccccc1 (stereo unspecified)
inactive: [1] 3.45% | [2] -15.1% | [3] 1.2% | [4] -0.15% | [5] -17.1% | [6] 17.9%

CCCCCC(=O)OCCN(C)C
inactive: [1] -7.15% | [2] -24.2% | [3] -4.45% | [4] 21.1% | [5] -13.5% | [6] 24.9%

C1=C(c2ccccc2)c2ccccc2CC1
inactive: [1] -10.3% | [2] -7.25% | [3] -0.35% | [4] -3.45% | [5] 2.2% | [6] 3%

Nc1nc(Cl)c(Cl)nc1C(=O)O
inactive: [1] -4.65% | [2] 10.4% | [3] 2.3% | [4] -32.6% | [5] -4.25% | [6] -1.15%

CCCCCCCCCCCCCCCCCCCCCCCCCCCC
inactive: [1] -8.5% | [2] -10.1% | [3] -16% | [4] -21.2% | [5] -4.55% | [6] -22.9%

Cc1ccc(S(=O)(=O)ON2C(=O)c3cccc4cc([N+](=O)[O-])cc(c34)C2=O)cc1
inactive: [1] 35.1% | [2] 45% | [3] 39.4% | [4] 17.4% | [5] -12.2% | [6] 8.65%

NNC(=O)/C(NC(=O)c1ccccc1)=C(\N)c1cccc([N+](=O)[O-])c1
inactive: [1] -34.4% | [2] -30.4% | [3] 11.7% | [4] 3.25% | [5] -13.1% | [6] 0.9%

CC(=O)c1ccc(N=C2C=CC(=O)O2)cc1
inactive: [1] 6.85% | [2] -14.9% | [3] -11.1% | [4] -21.5% | [5] -4.65% | [6] 7.65%

CCOC(=O)C1(C)CCC(C(C(=O)O)C(=O)O)CC1=O (stereo unspecified)
inactive: [1] -10.5% | [2] 9.95% | [3] 13.7% | [4] 20.2% | [5] 21.4% | [6] -12.5%

O=C1c2cccc([N+](=O)[O-])c2C(=O)c2cccc(Cl)c21
inactive: [1] 29.2% | [2] 9.35% | [3] -4.15% | [4] -17.9% | [5] 32.5% | [6] 42.9%

COc1ccccc1-c1nc2ccccc2c(=O)[nH]1
inactive: [1] 12.8% | [2] -25.9% | [3] -14.1% | [4] 8.5% | [5] 6.4% | [6] 2.25%

O=c1cc(CSc2ncnc3nc[nH]c23)occ1O
inactive: [1] -11.3% | [2] -4.4% | [3] -2.1% | [4] 2.55% | [5] 11.8% | [6] 4.2%

COc1cccc(NCC(=O)Nn2c(-c3ccccc3)nc3ccccc3c2=O)c1
inactive: [1] -37.5% | [2] -40.8% | [3] -27.2% | [4] -3.05% | [5] 5% | [6] -23%

c1ccc(CSc2cnnc3ccccc23)cc1
inactive: [1] 3.9% | [2] -10.8% | [3] 6% | [4] -11.1% | [5] 14.1% | [6] 31.9%

N#Cc1ccccc1NC(=O)C(=O)C(C(=O)c1ccccc1F)C1OC(=O)c2ccccc21 (stereo unspecified)
inactive: [1] -1.1% | [2] -10.8% | [3] -5.25% | [4] -5.5% | [5] -16.2% | [6] -2.4%

c1ccc(SSc2ccc3ccccc3c2)cc1
inactive: [1] 22.4% | [2] 39.1% | [3] 32.6% | [4] 24.6% | [5] 31.4% | [6] 28.3%

COc1cccc(N=Cc2ccc(C=Nc3cccc(OC)c3)cc2)c1
inactive: [1] 5.95% | [2] -9.1% | [3] 11.1% | [4] -9.35% | [5] 27.7% | [6] -12.4%

COc1ccc(C(C)=O)cc1CCCOC(C)=O
inactive: [1] -0.7% | [2] -1.35% | [3] -7.5% | [4] 10.7% | [5] 9% | [6] -2.6%

CSc1nc2c(c(=O)[nH]1)N=C(c1ccccc1)CC(c1ccccc1)N2 (stereo unspecified)
inactive: [1] 7.45% | [2] 14.7% | [3] 17.8% | [4] -0.55% | [5] 22.6% | [6] -5.85%

N#CSCc1ccc(CSC#N)c(Br)c1
inactive: [1] 20.2% | [2] 14.9% | [3] 7.85% | [4] 18.6% | [5] 10.4% | [6] 43.4%

N#Cc1c(-c2ccccc2)cc(-c2ccccc2)n(C2OCC(O)C(O)C2O)c1=S (stereo unspecified)
inactive: [1] 5.1% | [2] 30.6% | [3] 31.5% | [4] -7.45% | [5] 3.15% | [6] -0.05%

O=[N+]([O-])c1ccccc1-c1ccccc1CO
inactive: [1] -22% | [2] -19.2% | [3] -41.4% | [4] -23.4% | [5] -18.4% | [6] -28.9%

CS(=O)(=O)O[C@H]1[C@H](O)c2ccccc2[C@@H]1N=[N+]=[N-]
inactive: [1] 13.5% | [2] 3.95% | [3] -2.05% | [4] -3% | [5] -10.2% | [6] -51.4%

COC(=O)C1=CN=C(C(=O)OC)NN1
inactive: [1] 13.9% | [2] 0.25% | [3] -8.6% | [4] 15.8% | [5] -4.45% | [6] 3.15%

CCOC(=O)C(C)(C)Oc1ccc2c(-c3ccc(Cl)cc3)cc(=O)oc2c1
inactive: [1] 9.05% | [2] -5.1% | [3] -2.5% | [4] 7.65% | [5] -11.9% | [6] 2.55%

CCC1C(OC)=CC2(CC)CC1(OC)OC2=O (stereo unspecified)
inactive: [1] -4.75% | [2] -0.3% | [3] -1.2% | [4] -2.45% | [5] 7.45% | [6] -3.35%
